# Hits are enriched below; roughly 2.2% of the tested compounds scored in any of these assays.
# HDAC3 inh: blocks human histone deacetylase 3 | O15379 | recombinant HDAC3, fluorogenic peptide/trypsin coupled, fluorescence | inhibition, % at 8.3 µM | 320,000 compounds, 0.15% hits; in the data active = inhibition above about 26%, passing the limit was not always enough; inconclusive = no clear call, values can overlap the other calls
# p-CIP stab down: compounds decreasing mouse p/CIP protein stability; Q05BA5; F442A p/CIP-EGFP cells, EGFP fluorescence, 16 h; decrease of EGFP signal, % at 10 µM; 290,000 compounds, 0.01% hits; AID 1984;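 active = EGFP signal decrease of at least 30% at 10 µM or well 3 SD below plate mean, unless failing retest; inactive = the rest, including hits failing retest or dose response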
# PHOSPHO1 inh: PHOSPHO1 (human) inhibition | Q8TCT1 | recombinant PHOSPHO1, absorbance phosphatase assay | inhibition, % at 13.3 µM | 290,000 compounds, 1.1% hits | AID 1565; in the data active = inhibition above about 60%
# Target sequence (Q8TCT1 whole entry, looked up): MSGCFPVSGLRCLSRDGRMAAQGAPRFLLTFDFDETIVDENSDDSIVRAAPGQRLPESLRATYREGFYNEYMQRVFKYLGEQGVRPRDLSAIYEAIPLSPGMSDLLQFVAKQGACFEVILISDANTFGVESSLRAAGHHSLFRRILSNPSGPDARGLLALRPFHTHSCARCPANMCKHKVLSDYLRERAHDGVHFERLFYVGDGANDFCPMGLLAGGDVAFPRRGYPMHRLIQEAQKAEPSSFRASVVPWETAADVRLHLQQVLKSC
# Mot1-301 SUMO: blocks SUMOylation pathway, rescuing yeast Mot1-301 growth; AID 2716; 320,000 compounds, 1% hits; S. cerevisiae Mot1-301 growth rescue, ATP luminescence, 38.5C; percent above DMSO median, 100 means doubled; growth rescue, % at 18.8 µM;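 active = every valid replicate shows activation above 250% relative to neutral control wells; inactive = the rest, any valid replicate at or below 250%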;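 note: OY570 slx delta 5 strain wells were the positive control but not used for scaling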
# GASC-1 inh: human JMJD2C demethylase inhibition | 330,000 compounds, 0.069% hits | inhibition, % at 2.35 µM | Q9H3R0 | GST-JMJD2C(1-420) H3K9me3 demethylation, DELFIA europium;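 active = more than half of a compound's replicate wells show inhibition beyond 50%, single wells judged on their own value; inconclusive = some, but no more than half, of replicates pass 50% inhibition; inactive = no replicate passes 50% inhibition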;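 note: signal counts dimethyl H3K9 product captured on neutravidin plate; 0% = median of DMSO wells and 100% = 0.3 times that DMSO median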
# Target sequence (Q9H3R0 1-420 limits assumed): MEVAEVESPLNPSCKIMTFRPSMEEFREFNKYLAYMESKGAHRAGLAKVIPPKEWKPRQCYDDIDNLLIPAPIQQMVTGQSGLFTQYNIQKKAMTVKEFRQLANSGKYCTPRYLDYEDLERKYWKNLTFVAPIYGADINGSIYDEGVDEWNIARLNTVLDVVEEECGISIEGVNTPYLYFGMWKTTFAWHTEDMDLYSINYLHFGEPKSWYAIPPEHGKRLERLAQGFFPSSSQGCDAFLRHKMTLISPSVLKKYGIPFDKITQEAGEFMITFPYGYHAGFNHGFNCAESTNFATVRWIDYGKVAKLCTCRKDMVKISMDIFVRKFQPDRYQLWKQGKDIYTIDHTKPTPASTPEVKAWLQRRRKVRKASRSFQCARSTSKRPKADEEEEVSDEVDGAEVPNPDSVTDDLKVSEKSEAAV
# PvdQ acylase: blocks Pseudomonas aeruginosa PvdQ acylase activity. purified PvdQ acylase, fluorescence plate reader. inhibition, % at 10 µM. 340,000 compounds, 0.063% hits; in the data active = inhibition above about 30%, passing the limit was not always enough; inconclusive = no clear call, values can overlap the other calls;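 note: 0% = vehicle neutral wells and 100% = reference inhibitor wells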
# Yeast Mot1 SUMO: yeast SUMO pathway inhibition in dose response. 2,300 tested, under 10 active. growth activity, percent, % at 42 µM. S. cerevisiae Mot1-301 galactose growth, ATP luminescence, 24 h; -100 = growth of slx-deleted rescue strain. shares compounds with Mot1-301 SUMO;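 active = Signal drops as the depositor expects, and the fitted half-maximal dose is no more than ten times the top valid tested dose; inconclusive = Poor fit, or a flat curve whose signal drops by 30% to 70%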;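 note: more negative values mean stronger growth rescue toward the control strain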
# Active calls of the source: *; ? = inconclusive; / = no result shown; + = active, no number.
SMILES,HDAC3 inh,p-CIP stab down,PHOSPHO1 inh,Mot1-301 SUMO,GASC-1 inh,PvdQ acylase,Yeast Mot1 SUMO
O=C(Nc1cccc(O)c1)C(Cc1ccccc1)N1C(=O)c2cccc3cccc(c23)C1=O (stereo not drawn),-0.8,4.6,-4.0,854.6*,-3.3,6.0,0.8
COc1ccccc1CC(=O)NCCN1CCCCC1,-9.7,4.6,24.7,17.1,5.3,-11.5,/
CCOC(=O)C1CCCN(C(=O)C2CCN(S(=O)(=O)c3cccs3)CC2)C1 (stereo not drawn),-0.2,0.9,-2.6,5.6,5.3,-13.8,/
Cc1ccc(SCc2ccc(C(=O)N3CCCC3)cc2)cc1,7.8,3.0,27.4,14.4,-6.1,-4.6,/
CC(=O)c1ccc(Oc2cc(C)nc(N3CCOCC3)n2)cc1,?,-3.8,1.5,436.5*,-7.0,-3.0,0.6
CNC(=O)Cc1csc2ccc(Cl)cc12,-5.5,1.3,3.8,5.1,-5.1,-6.7,/
O=C(/C=C/c1ccccc1[N+](=O)[O-])Nc1cccc(S(=O)(=O)NC2=NCCCCC2)c1,/,/,/,/,/,11.0,/
CCn1nnc(-c2ccccc2NC(=O)c2cnccn2)n1,-2.7,/,/,406.7*,4.3,-8.3,0.3
CC(C)C(O)(C(=O)NNc1ccccc1)C(C)C,-5.8,-1.3,24.0,583.2*,-5.0,-14.5,0.6
Cc1ccc(C)c(NC(=O)C(=O)NCC2CCCN2S(=O)(=O)c2cccs2)c1 (stereo not drawn),-1.7,/,/,-2.2,-2.0,-20.4,/
O=C(NCc1cc(F)ccc1F)C1CCC(=O)N(C2CCCCCC2)C1 (stereo not drawn),0.2,0.8,38.2,94.6,1.6,2.4,/
CCCCCCOc1ccc(N2C(=O)CC(N3CCC(C(=O)OCC)CC3)C2=O)cc1 (stereo not drawn),-4.2,0.2,14.3,552.9*,-1.8,2.9,0.0
COc1ccc(S(=O)(=O)NCC(=O)N(CC(=O)NCC2CCCO2)c2ccccc2C)cc1 (stereo not drawn),-1.3,-0.8,10.4,920.9*,-18.4,8.8,0.9
Cc1cc(C(=O)OCC(=O)N2CCOCC2)c(C)n1-c1ccccc1,4.8,/,/,-12.9,-1.8,-6.1,/
CCc1ccc(Nc2nnc(SCC(=O)Nc3sccc3C(N)=O)s2)cc1,8.4,-3.3,15.0,8.7,1.3,-9.7,/
COc1cc(/C=C2\NC(=O)NC2=O)cc(Br)c1OC,-0.7,3.2,28.6,21.1,20.4,-8.5,/
Cc1cccc(NC(=O)c2ccc3nccnc3c2)c1C,-3.7,-10.1,22.4,12.1,10.6,6.0,/
CCOC(=O)C1CCN(C(=O)c2ccc3c(c2)NC(=O)/C(=C\c2cccc(C)c2)S3)CC1,-3.3,4.5,2.1,138.6,-3.0,8.5,/
O=C(CSc1nnc(-c2ccc3c(c2)OCO3)n1-c1ccccc1)c1ccccc1,-0.9,-1.9,-3.4,-11.9,-6.9,-11.6,/
O=C(c1ccco1)N1CCN(C(=O)c2ccccc2NS(=O)(=O)c2ccc(F)cc2)CC1,-1.0,12.3,-3.9,-13.2,-27.7,-6.5,/
COc1cccc(C2C(C(C)=O)=C(O)C(=O)N2CCc2c[nH]c3ccccc23)c1 (stereo not drawn),7.1,-5.7,25.3,603.7*,-40.4,-1.8,0.1
O=C(CS(=O)(=O)c1ccccc1)Nc1nccs1,3.1,-2.5,26.5,7.0,-11.6,-3.5,/
Cc1ccc(C(=O)Oc2cc(N)n(S(=O)(=O)c3ccc(F)cc3)n2)cc1,-2.2,-0.9,20.0,9.5,-1.5,-3.6,/
CN(C(=O)CSc1nc(-c2ccccc2)c(-c2ccccc2)o1)C1CCS(=O)(=O)C1 (stereo not drawn),-2.1,18.6,-13.7,543.2*,-11.9,-9.4,0.6
Cc1cc(S(=O)(=O)NCC(C)C)ccc1OCC(=O)N1CCOCC1,-1.5,-4.8,3.6,866.7*,6.7,-15.9,-0.5
SMILES,HDAC3 inh,p-CIP stab down,PHOSPHO1 inh,Mot1-301 SUMO,GASC-1 inh,PvdQ acylase,Yeast Mot1 SUMO
COc1ccc(/C=N/NC(=O)CCC(=O)Nc2ccccc2)cc1OC,1.1,-3.8,-2.4,795.1*,7.6,-14.9,0.6
Cc1ccc(CNC(=O)Cn2cccc2C(=O)c2ccccc2C)cc1,0.1,-1.6,-17.0,19.8,-0.7,-17.6,/
O=C(Nc1ccc(F)cc1F)c1ccc2c(=O)n3c(nc2c1)CCC3,/,/,/,/,/,-6.0,/
COc1ccc(Cl)cc1S(=O)(=O)NCCCn1ccnc1,3.0,2.1,8.5,1.9,0.5,-2.5,/
Cc1c(N=Cc2cc(Br)cc(Br)c2O)cccc1C(=O)O,3.6,-15.5,-13.9,919.5*,-3.3,-6.2,-0.5
Cc1oc(-c2ccccc2Cl)nc1CS(=O)(=O)CC(=O)NCCN1CCOCC1,/,-12.4,12.3,-14.2,14.5,-4.1,/
CC(c1ccccn1)N(CCN(C)C)C(=S)Nc1cccc(F)c1 (stereo not drawn),-5.6,-3.8,15.4,435.6*,9.7,3.9,0.2
Cc1ccc(-c2[nH]ncc2CNCCc2cnn(-c3ccccc3)c2)cc1C,/,-1.4,7.6,923.2*,1.4,-6.3,-0.2
CCCCCCCCc1nc(SCC(C)=O)n[nH]1,?,-4.7,27.3,698.7*,-22.2,-13.9,-0.6
CSc1ccccc1NC(=O)COc1nsnc1N1CCOCC1,1.5,7.1,-8.1,413.1*,0.0,8.5,-0.4
CCOC(=O)C1CCCN(C(=O)c2cc(-c3ccc(F)cc3)nc3ccccc23)C1 (stereo not drawn),5.3,-5.5,6.5,463.4*,6.4,6.8,-0.1
CC1(C)c2[nH]c3ccccc3c2C[C@H]2C(=O)N(Cc3cccc(F)c3)C(=O)N21,-5.4,/,/,447.9*,4.8,-3.0,-1.0
Cc1ccc(S(=O)(=O)/N=C(/Nc2ccc([N+](=O)[O-])cc2[N+](=O)[O-])c2ccccc2)cc1,5.7,/,/,415.4*,-2.3,-13.0,-0.9
Cc1cc(C)cc(OCC(=O)Nc2ccc(N3CCN(C(=O)c4ccco4)CC3)cc2)c1,1.3,-1.1,39.9,793.0*,-6.5,-7.2,-0.6
O=C(CCS(=O)(=O)c1ccc(Br)s1)NCc1ccccc1,5.1,-2.0,-1.4,736.7*,-1.3,-19.5,-0.6
O=C(C1CCC(CNc2c(N3CCCCC3)c(=O)c2=O)CC1)N1CCN(C2CCCCC2)CC1 (stereo not drawn),/,-1.6,2.1,499.1*,1.3,-8.4,0.6
O=C(/C=C/c1ccc(Cl)cc1)c1cccnc1,4.2,-1.3,13.8,173.7,/,-21.2,/
CNC(=S)NNC(=O)c1cccn(Cc2cccc(C(F)(F)F)c2)c1=O,0.2,10.3,-144.0,181.4,-37.7,-14.3,/
C=CCN1C(=O)/C(=C2/Sc3ccc(OC)cc3N2C)SC1=Nc1ccccc1,-4.0,-1.0,8.9,+,-14.0,5.4,0.0
COC(=O)CSCC(=O)Nc1nnc(-c2cccc(C)c2)s1,15.6,7.0,-2.4,3.8,0.0,-0.2,/
CC(C)(C)NC(=O)C1Cc2ccccc2CN1S(=O)(=O)c1ccc(F)cc1 (stereo not drawn),5.8,5.5,18.8,583.6*,-3.3,-15.5,0.4
O=C(CN(CC1CCCO1)C(=O)CNS(=O)(=O)c1ccc(F)cc1)NCc1ccccc1 (stereo not drawn),-0.1,-11.7,28.0,886.2*,4.8,8.6,0.3

# Assay outcomes from PubChem BioAssay.
